These results are taken from PubChem BioAssay (Tox21).

Each structure is given as a SMILES string. Inconclusive results are not listed. Calls of active or inactive are those of the source. The call rests on the fitted dose curve; in most records, active means well fitted cell-killing curve with a large enough effect in the repeat runs; inconclusive means weak or mixed curves, or effect the other way; inactive means no such curve, though single readings can be large or run the other way.

This assay can be described thus: qHTS assay to identify small molecule antagonists of the glucocorticoid receptor (GR) signaling pathway - cell viability counter screen (AID 720693). Further: nearly all actives have a fitted effect of over 55% in size. The conditions noted are these: GR-bla HeLa viability, CellTiter-Glo luminescence, 18 h, with 5 nM dexamethasone present; series mostly up to 58.5 µM. The source says:
National Center for Advancing Translational Sciences [NCATS]
NIH Chemical Genomics Center [NCGC]
U.S. Environmental Protection Agency [EPA]
National Institutes of Environmental Health Sciences [NIEHS]
National Toxicology Program [NTP]
U.S. Food and Drug Administration [FDA]
The Glucocorticoid receptor (GR) is one of the members of the nuclear receptor family of ligand-dependent transcription factors. GR plays a critical role in carbohydrate, protein and lipid metabolisms and programmed cell death. CellSensor GR-bla HeLa cell line (Invitrogen) contains a beta-lactamase reporter gene under the control of the glucocorticoid response element stably integrated into HeLa cells, a cervical cancer cell line that expresses glucocorticoid receptor. The activation of the reporter gene under culture conditions can be detected by fluorescence intensity. This cell line has been used to screen the Tox21 10K compound library and to identify the compounds that inhibit the GR signaling. The cytotoxicity of the Tox21 compound library against the GR-bla HeLa cell line was tested in parallel by measuring the cell viability using CellTiter-Glo assay in the same wells.
Tox21 Assay Protocol Summary:
The GR-bla HeLa cells were dispensed at 1500 cells/5 ul/well in 1536-well black wall/clear bottom plates using a Multidrop Combi (ThermoFisher Scientific, Waltham, MA) dispenser. After the assay plates were incubated at a 37 C/5% CO2 incubator for 4 hours, 23 nL of compounds dissolved in DMSO, positive controls or DMSO only was transferred to the assay plate by a pintool station (Kalypsys, San Diego, CA), followed by addition of 1 uL of dexamethasone (5 nM, final concentration in the well). The plates were incubated at 37 C for 18 hours. After 1 uL of LiveBLAzerTM B/G FRET substrate was added using a Flying Reagent Dispenser (Aurora Discovery, San Diego, CA), the plates were incubated at room temperature (RT) for 2 hours, and fluorescence intensity was measured by an Envision plate reader (PerkinElmer, Shelton, CT). After measurement of bla assay, 3 ul CellTiter-Glo (Promega, Madison, WI) was added to measure the cytotoxicity and the plates were then incubated at RT for 30 min. The luminescence was measured using a ViewLux (Perkin Elmer) plate reader.
Turning to `CNC(C)=O`, the compound was classed as inactive.

For the compound `CC(C)(C)c1ccc(N)cc1`, the compound was called inactive.

As to `CCO/C=C1\N=C(c2ccccc2)OC1=O`, the call was inactive.

Regarding `N[C@H]1C(O)O[C@H](CO)[C@@H](O)[C@@H]1O` (stereo not given in full), the compound was classed as inactive.

With `CC(C)(C)OC(=O)c1ccccc1C(=O)O`, the call was inactive.

For the compound `O=C(O)COc1ccc2ccccc2c1`, the outcome was inactive.

As to `O=C[C@@H](O)[C@H](O)[C@H](O)CO`, the outcome was inactive.

Regarding `CCCC[O][Al]([O]CCCC)[O]CCCC`, the compound was classed as inactive.

For the compound `Cc1cccc(N)n1`, the compound was called inactive.

In the case of `CCC(C)SSC(C)CC` (stereo not given), the outcome was inactive.

On to `CCCCCCCC(=O)N(C)C`, for which the compound was classed as inactive.

Regarding `CCOC(=O)c1ccc(N(C)C)cc1`, the result was inactive.

As for `CCCCc1ccc(Cl)cc1`, the call was inactive.

As to `CCCCCCCCCCCCCC(=O)OCC`, the call was inactive.

Regarding `CCNC(=O)C(C)OC(=O)Nc1ccccc1` (stereo not given), the result was inactive.

Consider `CC(C)OCCO`, for which the result was inactive.

Take `NNC(=O)OCc1ccccc1`: the compound was called inactive.

In the case of `N=C(N)N`, the call was inactive.

Regarding `NNC(=O)CCCCC(=O)NN`, the compound was called inactive.

Turning to `C[C@@H](CN1CC(=O)NC(=O)C1)N1CC(=O)NC(=O)C1`, the compound was called inactive.

`CC(=O)Nc1ccc(OCCOCCOc2ccc(NC(C)=O)cc2)cc1`: the result was inactive.

In the case of `C=CC(=O)CC`, the call was inactive.

Turning to `CC(C)(C)NCC(O)COc1cccc2c1CCC(=O)N2` (stereo not given), the compound was called inactive.

Turning to `COC(=O)C(c1ccccc1Cl)N1CCc2sccc2C1` (stereo not given), the compound was called inactive.

On to `C[C@@H]1CC[C@@]2(OC1)O[C@H]1C[C@H]3[C@@H]4CC[C@H]5C[C@@H](O)CC[C@]5(C)[C@H]4CC(=O)[C@]3(C)[C@H]1[C@@H]2C`, for which the compound was called inactive.

On to `CC(=O)OCC(=O)[C@@]1(O)CC[C@H]2[C@@H]3CCC4=CC(=O)C=C[C@]4(C)[C@H]3[C@@H](O)C[C@@]21C`, for which the result was inactive.

Regarding `c1coc(Cn2cccc2)c1`, the compound was classed as inactive.

In the case of `C/C=C(\C)C(=O)OC/C=C(\C)CCC=C(C)C`, the compound was called inactive.

With `O=P(O)(O)C(O)(Cc1cccnc1)P(=O)(O)O`, the outcome was inactive.

For `C=CCOC(=O)CCCCCCCC`, the result was inactive.

In the case of `Cc1ccccc1OCC(=O)O`, the result was inactive.

On to `CCOC(=O)CC(C(C)=O)C(C)=O`, for which the compound was classed as inactive.

Turning to `Cc1ccc(NC(N)=O)cc1`, the call was inactive.

On to `COC(=O)N/N=C/c1c[n+]([O-])c2ccccc2[n+]1[O-]`, for which the compound was classed as inactive.

For `CCCCCCC(=O)c1ccccc1`, the compound was classed as inactive.

With `CCCCCCCCS(=O)(=O)O`, the compound was classed as inactive.

In the case of `C[Si](C)(C)O[Si](O)(O)O`, the compound was classed as inactive.

For the compound `Cc1cc(O)c(Cl)cc1C`, the result was inactive.

In the case of `CN(C)CCc1c[nH]c2ccc(CS(=O)(=O)N3CCCC3)cc12`, the call was inactive.

For the compound `CC1(C)C(=O)C(C)(C)C1=O`, the outcome was inactive.
